In PubChem BioAssay AID652072 (Broad Institute, 2013):
Inconclusive results are not listed. The source made the active and inactive calls. The rule behind the calls is not given here.

Experiment: apoptosis induction over several timepoints, melanoma line – cell-based, LOX IMVI, luminescence, multiple timepoints, dry powder, mechanism study for HRAS target identification, dose response (AID 652072)
Conditions: caspase 3/7 luminescence; series mostly up to 35 µM

outcome, inactive:
Cc1onc(C(=O)N2CCN(C(c3ccc(Cl)cc3)c3ccc(OCCOCCOCCNC(=O)OC(C)(C)C)cc3)CC2)c1[N+](=O)[O-] (centres undefined)
Cc1onc(C(=O)N2CCN(C(c3ccc(Cl)cc3)c3ccc(Cl)cc3)CC2)c1[N+](=O)[O-]
C#CCCCC(=O)NCCOCCOCCOc1ccc(N(C(=O)CCl)C(C(=O)NCCc2ccccc2)c2cccs2)cc1Cl (centres undefined)
CCC(=O)N(c1ccc(OC)c(Cl)c1)C(C(=O)NCCc1ccccc1)c1cccs1 (centres undefined)
